Test results as given in PubChem BioAssay (NCI).
Compounds without any hit were thinned out: in the full panel of roughly 79,000, 15% have a hit. Cut-off read from the data, not from the text of the source: active = growth inhibition above about 70%; inactive = the rest.

Assays:
[1] = NCI Yeast Anticancer Drug Screen. Data for the rad50 strain (AID 155);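 note: 0% = growth of vehicle-only cultures of the same strain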; details: S. cerevisiae rad50 strain growth inhibition; at 50.0 µM; stronger effect = higher value
Outline: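 Cells are treated with compound, grown, and their growth is then scored against vehicle-only cultures of the same repair-deficient yeast strain.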

[2] = NCI Yeast Anticancer Drug Screen. Data for the mec2-1 strain (AID 157); details: S. cerevisiae mec2-1 strain, at 50.0 µM, stronger effect = higher value
Outline: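 Yeast mec2-1 mutant treated with compound. Readout: growth inhibition vs vehicle controls.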

[3] = NCI Yeast Anticancer Drug Screen. Data for the sgs1 mgt1 strain (AID 161);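 note: 0% = growth of cultures given vehicle only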; details: S. cerevisiae sgs1 mgt1 strain, at 50.0 µM, stronger effect = higher value
Outline: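 Genetically altered yeast, compound exposure, growth inhibition relative to vehicle.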

[4] = NCI Yeast Anticancer Drug Screen. Data for the cln2 rad14 strain (AID 165);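 note: 0% = growth equal to vehicle treated cultures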; details: S. cerevisiae cln2 rad14 strain, at 50.0 µM, stronger effect = higher value
Outline: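 cln2 rad14 yeast strain; compound exposure; growth inhibition read vs vehicle controls.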

[5] = NCI Yeast Anticancer Drug Screen. Data for the bub3 strain (AID 167); details: S. cerevisiae bub3 mutant strain, at 50.0 µM, stronger effect = higher value
Outline: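 Part of a panel of yeast mutants defective in DNA damage repair or cell cycle regulation. Each strain is grown with compound, and inhibition is calculated relative to solvent-treated cultures.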

[6] = NCI Yeast Anticancer Drug Screen. Data for the mlh1 rad18 strain (AID 175); details: S. cerevisiae mlh1 rad18 strain growth inhibition; at 50.0 µM; stronger effect = higher value
Outline: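 Yeast w/ defined DNA-repair lesions; compound exposure; growth vs vehicle controls → % inhibition.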

Measured: growth inhibition

O=C(CCC(=O)Nc1cc(Cl)ccc1Cl)CC(=O)c1ccc([N+](=O)[O-])cc1
inactive: [1] 10.1% | [2] 28.9% | [3] 4.35% | [4] 13.8% | [5] -2% | [6] 40.4%

C=CCCCCCCCCC(=O)N1CCN(C)CC1
inactive: [1] 46.1% | [2] -14% | [3] 9.1% | [4] 16.6% | [5] -5.25% | [6] 27.6%

CCOc1cccc(-c2ccccc2)c1
inactive: [1] 18.3% | [2] 17.6% | [3] 16.9% | [4] 9.35% | [5] 1.1% | [6] -0.35%

CC(=O)NCC1CCCO1 (stereo not given)
inactive: [1] 2.65% | [2] -18.6% | [3] -20.4% | [4] 3.85% | [5] 3.75% | [6] -5.9%

O=C1c2ccccc2C(=O)C2C3c4ccccc4C(c4ccccc43)C12 (stereo not given)
inactive: [1] -60.4% | [2] -61% | [3] -53.8% | [4] -9.2% | [5] -54.7% | [6] -57.5%

CCCCCCCCCCCCCCCCOCC(CCl)OP(=O)(O)OP(=O)(O)OCC1OC(n2ccc(N)nc2=O)C(O)C1O (stereo not given)
inactive: [1] -33.3% | [2] -38.9% | [3] 15.1% | [4] -35% | [5] -37.4% | [6] -95.4%

COc1ccc(Cl)cc1NC(=O)Nc1ccc(S(N)(=O)=O)cc1
inactive: [1] 9.7% | [2] 8% | [3] 4.85% | [4] 18.1% | [5] 19.1% | [6] 9.65%

COc1cc(C2=N/C(=C\c3cc(Cl)cc(Cl)c3O)C(=O)O2)cc(OC)c1OC
inactive: [1] -33.7% | [2] -23.6% | [3] 2.85% | [4] -12.6% | [5] -2.9% | [6] -2.8%

Cc1ccccc1NC(=O)C(C)C
inactive: [1] 28.8% | [2] -5.7% | [3] 4.35% | [4] 11.3% | [5] 15.2% | [6] 7.2%

Cc1c(C)c(C)c(S(=O)(=O)NCCCNS(=O)(=O)c2c(C)c(C)c(C)c(C)c2C)c(C)c1C
inactive: [1] 3.85% | [2] -28.7% | [3] -7.2% | [4] 7.7% | [5] -4.95% | [6] -1.1%

O=C1C=C(Nc2ccc(S(=O)(=O)Nc3ncccn3)cc2)c2ccccc2C1=O
inactive: [1] 27.4% | [2] 41.5% | [3] 50.1% | [4] 30.8% | [5] 18.9% | [6] 44.6%

N/C(=N/O)c1cn(C2OC(CO)C(O)C2O)c2ncnc(NO)c12 (stereo not given)
inactive: [1] 9.65% | [2] -20.6% | [3] -0.2% | [4] -1.15% | [5] -16.1% | [6] 4.1%

CN(C)CCC(C(=O)NCc1ccccc1)C(=O)NCc1ccccc1
inactive: [1] -6.1% | [2] -9.95% | [3] 1.3% | [4] -17.4% | [5] -2.55% | [6] -17.2%

O=C(OCc1ccccc1)N1CCCCC1
inactive: [1] 7.9% | [2] -2.65% | [3] 5.45% | [4] -13.2% | [5] 22.2% | [6] -1%

NC(CO)CSCc1ccccc1 (stereo not given)
inactive: [1] 1.65% | [2] 1.6% | [3] 11.6% | [4] -4.4% | [5] 13.3% | [6] -0.65%

Cc1ccc(Cl)c(NC(=O)COc2ccc(Cl)cc2)c1
inactive: [1] -1.2% | [2] 28.3% | [3] 22.3% | [4] -6.6% | [5] 32.7% | [6] 26.4%

CC1C(OC(=O)CCl)CCC2C1(C)CCC1C2(C)CCC2(C)C3CC(C)(C)CCC3(C)CCC12C (stereo not given)
inactive: [1] -13.2% | [2] 1% | [3] -1.85% | [4] -12.2% | [5] 2.15% | [6] -10.2%

O=C1C=C2CCC(c3ccc(O)cc3)CC2CC1 (stereo not given)
inactive: [1] -3% | [2] 7.6% | [3] -1.6% | [4] 7.65% | [5] -0.45% | [6] -8%

O=C1c2ccccc2C(=O)N1C1CCCCC1
inactive: [1] 7.15% | [2] 35.9% | [3] 22.4% | [4] -4.25% | [5] 56.4% | [6] -16.6%

COc1cccc(NC(=O)CSc2nnc(Cc3ccccc3)o2)c1
inactive: [1] -18.8% | [2] -11.9% | [3] -20.8% | [4] -8.2% | [5] -12.4% | [6] -36.5%
